Assay outcomes as filed in PubChem BioAssay.
M1 ag: activates human CHRM1 receptor; activation, % at 3 µM; CHO-K1 hM1, Fluo-8 calcium fluorescence, agonist mode; 0% DMSO, 100% acetylcholine EC100; actives 0.33% (n = 360,000);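 active = activation above the run's mean compound activation plus 3 SD, cut at about 16% in these data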;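 note: peak over basal fluorescence ratio within a 140 s kinetic read after compound addition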
Target sequence (P11229 whole entry, looked up): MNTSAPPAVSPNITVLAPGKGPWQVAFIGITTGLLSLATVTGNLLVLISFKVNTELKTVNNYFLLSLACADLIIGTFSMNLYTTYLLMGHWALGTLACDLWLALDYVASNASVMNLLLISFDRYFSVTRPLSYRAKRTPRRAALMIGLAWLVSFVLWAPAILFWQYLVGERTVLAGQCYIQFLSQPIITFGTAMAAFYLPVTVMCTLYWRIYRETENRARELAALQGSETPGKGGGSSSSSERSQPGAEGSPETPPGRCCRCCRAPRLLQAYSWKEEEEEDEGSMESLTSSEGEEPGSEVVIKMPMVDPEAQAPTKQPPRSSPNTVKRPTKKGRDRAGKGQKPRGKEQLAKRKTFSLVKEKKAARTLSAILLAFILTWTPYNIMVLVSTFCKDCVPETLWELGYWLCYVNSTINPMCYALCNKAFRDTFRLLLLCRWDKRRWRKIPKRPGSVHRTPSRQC
M1 PAM parental: nonselective activator or artifact in parental CHO-K1 calcium assay | activation, % at 3 µM | actives 0.02% (n = 360,000) | ATP EC20, Fluo-8 calcium fluorescence; 0% at ATP EC20, 100% at ATP max | AID 602247;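 active = activation above the run cutoff, the mean activation of all test compounds plus 3 SD, cut at about 40% in these data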;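 note: peak over basal fluorescence ratio in a 140 s read after ATP addition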
M1 ag parental: nonselective activator or artifact in parental CHO-K1 cells | activation, % at 3 µM | Fluo-8 calcium fluorescence; scaled to maximal ATP response, vehicle zero | actives 0.48% (n = 360,000) | AID 602248; in the data active = activation above about 15%;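 note: untransfected CHO-K1 host cells lacking M1 receptor as counterscreen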
CHRM1 antagonist: human CHRM1 antagonism; CHO-K1 hM1, Fluo-8 calcium fluorescence, ACh EC80 antagonist; P11229; actives 1.3% (n = 360,000); inhibition, % at 3 µM;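 active = percent inhibition above its own plate's cutoff, namely the mean of that plate's compound wells plus 3 SD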;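 note: peak over basal fluorescence ratio during 140 s after agonist addition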
CHO-K1 Ca antag: counter-screen for M1 antagonists: effect in parental CHO-K1 cells; inhibition, % at 3 µM; actives 0.6% (n = 360,000); ATP-induced calcium, Fluo-8 fluorescence;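 active = inhibition above a per-plate cutoff, the plate's mean sample inhibition plus 3 SD, cut at about 24% in these data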
CHRM1 PAM: human CHRM1 positive allosteric modulation; P11229; CHO-K1 hM1, Fluo-8 calcium fluorescence, ACh EC20; 0% = ACh EC20, 100% = maximal ACh; activation, % at 3 µM; actives 0.088% (n = 360,000); AID 588819; in the data active = activation above about 19%, passing the limit was not always enough
Of the large screens only hits and unclear results are named; the others gave an inactive call. Only some compounds are listed: those with a hit (about 2.3% of all), similar ones and a draw of the others.

CCCCCn1c(=O)[nH]c2cc(C(=O)N3CCN(C(=O)OCC)CC3)ccc2c1=O	CHRM1 antagonist 49
CCCCn1c(N)c(N(CC)C(=O)c2cc(OC)cc(OC)c2)c(=O)[nH]c1=O	M1 ag parental 16.4
COc1ccc(C(=O)NC(=S)NNC(=O)c2ccc(C)cc2)cc1	M1 ag 87, M1 ag parental 82
CCNC(=S)NC1CC2CCCC(C1)N2Cc1ccc(C)cc1 (stereo not drawn)	CHRM1 antagonist 68.7
CCOc1ccc(CCN2C(=S)N([C@@H](CC(C)C)CN3CCC[C@@H]3CN3C(=S)NC[C@@H]3Cc3ccccc3)C[C@@H]2Cc2ccc(O)cc2)cc1	none
CN(C)S(=O)(=O)c1ccc(NC(=O)c2cc(-c3cccs3)nc3ccccc23)cc1	CHRM1 antagonist 42
Cc1ccc(/C=C/C(=O)O)cc1S(=O)(=O)N1CCCCC1	CHRM1 antagonist 40, CHRM1 PAM 24
CC1=C(C#N)C(C(F)(F)F)(C(F)(F)F)N=C(c2ccco2)N1	M1 ag parental 16
CN(Cc1ccc(F)cc1)C(=O)C(Cc1ccccc1)NC(=O)c1ccccc1 (stereo not drawn)	none
CCOc1ccccc1NC(=O)CN(c1ccc(C)cc1)S(=O)(=O)c1c(C)n[nH]c1C	CHRM1 antagonist 20
O=C(O)c1cn2c3c(ccc(Cl)c3c1=O)OCC2	CHRM1 PAM 26
COc1cccc(NC(=O)CCC2CCN(C(=O)Cc3cccc(F)c3)CC2)c1	none
CCOC(=O)Cn1c(COc2ccccc2OC)[n+](C)c2ccccc21	none
CC(NC(=O)c1cc(COc2ccc3ncccc3c2)on1)c1ccc(F)cc1 (stereo not drawn)	CHRM1 antagonist 34
O=c1c(Cc2ccccc2)c(O)ccn1CCc1cnc[nH]1	none
CCCc1cnc(Nc2nc(C(N)Cc3ccc(C(F)(F)F)cc3)cs2)nc1 (stereo not drawn)	M1 ag 18
CC(=O)Nc1ccc(NC(=O)C(C)OC(=O)[C@@H]2CCCN2C(=O)c2cccs2)cc1 (stereo partly drawn)	none
O=c1oc2cc(O)ccc2cc1S(=O)(=O)c1ccccc1	none
COc1cc2ccccc2ccc1=NO	none
CCOC(=O)N1CCN(C(=O)c2c[nH]c3ccc(S(=O)(=O)N(C)c4cccc(C)c4)cc3c2=O)CC1	none
CC(=O)c1cnc(Nc2ccccc2)s1	none
CCNC(=O)c1cc2c(c(-c3cccc(-c4cccc(C(=O)N(C)C)c4)c3)n1)[C@H](CCO)N(S(=O)C(C)(C)C)C2 (stereo partly drawn)	none
C=Cc1ncc(OC)c2c1[nH]c1ccccc12	none
COc1cc(/C=N/N(C)C)cc(Br)c1O	CHRM1 PAM 23.0
CC1CCC(C(C)C)C(OC(=O)C[n+]2cc(-c3ccc(Cl)cc3)n3c2CCCCC3)C1 (stereo not drawn)	CHRM1 antagonist 75
N#C/C(=C/c1ccc(N2CCOCC2)o1)C(=O)Nc1ccccc1	M1 ag 50, M1 ag parental 61
COc1ccc(CN(C)C(=O)c2cc(-c3ccccc3)nc3ccc(C)cc23)c(OC)c1	CHRM1 antagonist 37.2
Cn1cc(CNC(=O)C2CCC(=O)N(Cc3ccccc3F)C2)cn1 (stereo not drawn)	CHRM1 PAM 25.6
CC1CCCN(C/C=C/c2ccccc2[N+](=O)[O-])C1 (stereo not drawn)	none
COc1cc(NC(=O)C(C)Oc2ccccc2)c(OC)cc1NC(=O)c1ccccc1 (stereo not drawn)	CHO-K1 Ca antag 24
CC(N)c1csc(Nc2nncc3ccccc23)n1 (stereo not drawn)	CHRM1 antagonist 102
C=Cc1ccc(C2=CC(=O)C[C@H](c3ccc(OC)cc3)C2)cc1	none
COc1ccc(CCN(Cc2cc3ccc(C)cc3n3nnnc23)C(C)=O)cc1OC	none
CN1CCN(CCC(=O)N2c3ccccc3Sc3ccc(Cl)cc32)CC1	CHRM1 antagonist 57
CCCOC(=O)c1cccc(Nc2nc(-c3cccnc3)nc3ccccc23)c1	CHRM1 antagonist 34.4
CC1CC2(CCCCC2)N2C(=O)C(=O)c3cccc1c32 (stereo not drawn)	M1 ag 16.6
COc1ccc(/C(C)=N/NC(=O)c2ccc(CSc3cccc4cccnc34)cc2)cc1OC	M1 ag 51
Cc1ccc(S(=O)(=O)N2C[C@H]3N(C(=O)OC(C)C)N(C(=O)OC(C)C)C[C@H](OC(=O)Nc4cccs4)[C@@]3(O)C2)cc1	none
Cc1ccccc1NC(=O)CSc1nnc(C2CC2)n1CC1CCCO1 (stereo not drawn)	none
NCCCCCc1nnc(SCc2ccc(Cl)c(Cl)c2)o1	CHRM1 antagonist 48
Cc1cc(C)n(CC(=O)N2c3ccccc3Sc3ccccc32)n1	CHRM1 antagonist 38
O=C(c1ccco1)N1CCN(Cc2nnc(-c3cccc(Cl)c3)o2)CC1	none
C/C=C1\NC(=O)[C@H](CC(N)=O)N(C)C(=O)C([C@@H](C)O)NC(=O)C(CCCc2ccc(OC)cc2)NC(=O)[C@H](C(C)C)NC(=O)/C(=C\C)NC(=O)[C@H](O)[C@@H](C[C@@H](O)CCCCCCC)NC(=O)[C@H](C)NC(=O)CN(C)C(=O)[C@H](CCC(N)=O)NC1=O (stereo partly drawn)	none
CN(C)C(=O)CCc1ccc2c3c([nH]c2c1)[C@]1(C)[C@@H](C(=O)N2CCOCC2)C[C@H](CC(=O)NCCN2CCOCC2)C(=O)N1CC3	CHO-K1 Ca antag 24.4
COC(=O)CSc1nnc(CNC(=O)c2ccc(OC)c(OC)c2)n1C	none
COc1ccc(C(=O)NCCNc2ccccc2[N+](=O)[O-])cc1	none
Clc1cccc(Cl)c1Cn1ccc(C2CC2)n1	M1 ag parental 16
O=C(Nc1ccccc1C(=O)N1CCCCC1)c1cccs1	none
c1ccc2c(c1)CCN(c1ncnc3c1[nH]c1ccccc13)C2	CHRM1 antagonist 43
CC1CCC(C(C)C)C(OC(=O)CSc2nccc(=O)[nH]2)C1 (stereo not drawn)	none
CCN(CC(=O)Nc1ccc(NC(C)=O)cc1)C(=O)c1cc(S(=O)(=O)N2CCCCCC2)ccc1OC	none
COc1ccc(CN(C)S(=O)(=O)c2nnc(NC(=O)c3cccc(F)c3)s2)cc1	CHO-K1 Ca antag 24
COc1cc(CC(=O)N(C)CC(=O)Nc2ccc(Cl)c(C(F)(F)F)c2)cc(OC)c1OC	none
COc1ccccc1N/C(N)=N/c1nc(C)cc(C)n1	none
COc1ccc([C@@H]2[C@@H]3C(=O)N(C(C)(C)C)C(=O)[C@@H]3[C@]3(C)C(=O)N(c4ccc(C(F)(F)F)cc4)C(=O)N23)cc1	none
Cc1ccc([C@@H]2CC(=O)[C@@H]3CN(S(=O)(=O)c4ccc(C)cc4)[C@H](c4ccc(Cl)cc4)C[C@@H]3N2S(=O)(=O)c2ccc(C)cc2)cc1	none
C[C@H]1CN(S(=O)C(C)(C)C)[C@@H](CCO)/C1=C\CCO (stereo partly drawn)	none
CC(C)[C@@H]1Cc2[nH][nH]c(=O)c2[C@H](C(C)C)O1	none (no result: M1 ag, CHRM1 antagonist, CHRM1 PAM)
O=C(COc1ccc(S(=O)(=O)N2CCOCC2)cc1)NCc1ccccc1	CHRM1 antagonist 29.2
CC(C)Cn1c(-c2ccc(Br)cc2)c[nH]c1=S	M1 ag parental 15
CCOC(=O)CN1C(=O)NC(C)(c2ccc(OC(F)F)cc2)C1=O (stereo not drawn)	none
COC(=O)c1ccc(CN2CCCC(C(=O)c3ccccc3OC)C2)cc1 (stereo not drawn)	M1 ag 27.2
CN1CCCCCC1=Nc1ccccc1C#N	CHRM1 antagonist 27
Cc1ccc(S(=O)(=O)N2CCN(c3cc4c(cc3[N+](=O)[O-])n(C)c(=O)n4C)CC2)cc1	CHRM1 antagonist 52
COc1cccc(C(=O)NCC(C)(C)SCc2ccc(F)cc2)c1	none
